Calls of active or inactive are those of the source. The calls were made as follows: active = hit-call score of the fitted dose curve at least 0.9, where 1 is the maximum; inactive = score below 0.9.
target: CCAAT/enhancer-binding protein beta (Homo sapiens) (UniProt P17676); assay: ATG_C_EBP_CIS: Attagene CIS-FACTORIAL HepG2 Assay for human CCAAT/Enhancer Binding Protein (C/EBP) beta (AID 2282927); conditions: HepG2 Attagene cis-factorial transcription factor reporter; actives raise or lower the signal
Sequence (P17676 whole entry, looked up): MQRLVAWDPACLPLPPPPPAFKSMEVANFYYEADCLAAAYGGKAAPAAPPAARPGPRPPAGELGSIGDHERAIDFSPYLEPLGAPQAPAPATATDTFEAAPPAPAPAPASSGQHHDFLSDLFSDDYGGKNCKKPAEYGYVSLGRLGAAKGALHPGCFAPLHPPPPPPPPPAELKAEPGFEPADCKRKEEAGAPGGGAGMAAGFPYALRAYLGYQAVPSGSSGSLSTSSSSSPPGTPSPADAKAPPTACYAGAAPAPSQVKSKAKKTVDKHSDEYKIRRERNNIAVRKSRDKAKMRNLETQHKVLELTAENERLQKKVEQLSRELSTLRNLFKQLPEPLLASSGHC
Outline: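 Endogenous transcription factor activity in human liver HepG2 cells is inferred from induction of a CEBPB-linked reporter mRNA. Exposure lasts 24 h; activity is fitted in both directions relative to DMSO.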

outcome, inactive:
CCCOCCC, CN(C)CCC(c1ccc(Cl)cc1)c1ccccn1 (configuration not stated), CN(C)CCCN1c2ccccc2CCc2ccc(Cl)cc21, CC/C=C\CC1=C(C)CCC1=O, C[C@H]1C[C@H]2[C@@H]3CCC4=CC(=O)C=C[C@]4(C)[C@@]3(F)[C@@H](O)C[C@]2(C)[C@@]1(O)C(=O)CO, COC(OC)C(C)c1ccccc1 (configuration not stated), F[B-](F)(F)F, COCCCN, CC1=CCCC(C)(C)C12CCC(C)O2 (configuration not stated), CC(=O)c1nccs1, COc1ccccc1OCC(O)CO (configuration not stated), OCCN(CCO)c1cccc(Cl)c1, O=C(O)c1nc(Cl)c(Cl)c(Cl)c1Cl, CC=CC(=O)O

tested on: not listed separately; assay: ATG_CMV_CIS: Attagene CIS-FACTORIAL HepG2 Assay for human CMV (Internal Marker) (AID 2282928); conditions: HepG2 CMV promoter reporter, transcription factor profiling; actives raise or lower the signal;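 also: endpoint acts as a background internal control marker rather than a target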
Outline: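 After transient transfection of HepG2 with reporter transcription units driven by cis-regulatory promoters, cells receive test chemical for 24 h. Labeled reporter amplicons, digested with HpaI, are sized and quantified by capillary electrophoresis against DMSO.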

outcome, inactive:
CC1(C)S[C@@H]2[C@H](NC(=O)[C@H](N)c3ccccc3)C(=O)N2[C@H]1C(=O)O, CCC(C)(CCC(C)C)C(=O)O (configuration not stated), Cc1cc(C)c(S(=O)(=O)O)cc1N=Nc1cc(S(=O)(=O)O)c2ccccc2c1O, Clc1ccccn1, CCCCCCOC(=O)CCCCCCCC(=O)OCCCCCC, CC1=NN(c2cc(Cl)c(S(=O)(=O)O)cc2Cl)C(=O)C1N=Nc1ccc(S(=O)(=O)O)cc1 (configuration not stated), O=C(O)Cc1c[nH]c2ccccc12, CCCCCCCCCCC1CO1 (configuration not stated), NCc1ccccc1, O=[N+]([O-])c1ccc2nc[nH]c2c1, CCCCn1cc[n+](C)c1, CC(C)CC(=O)O, C[Si](C)(C)O[Si](C)(C)O[Si](C)(C)C, CC(C)n1c(/C=C/[C@@H](O)C[C@@H](O)CC(=O)O)c(-c2ccc(F)cc2)c2ccccc21, CC1=C(CC=O)C(C)(C)CCC1, CC(O)(P(=O)(O)O)P(=O)(O)O, Cc1cccnc1, Cc1ccccc1S(N)(=O)=O, C=C(C)C(=O)OCC1CCCO1 (configuration not stated), OCCOCCOCCOCCOCCO, C1=CCC=C1, CC(C)CC(=O)CC(C)CC(C)C (configuration not stated), CCCOCCC, CN(C)CCC(c1ccc(Cl)cc1)c1ccccn1 (configuration not stated), CN(C)CCCN1c2ccccc2CCc2ccc(Cl)cc21, CC/C=C\CC1=C(C)CCC1=O, C[C@H]1C[C@H]2[C@@H]3CCC4=CC(=O)C=C[C@]4(C)[C@@]3(F)[C@@H](O)C[C@]2(C)[C@@]1(O)C(=O)CO, COC(OC)C(C)c1ccccc1 (configuration not stated), F[B-](F)(F)F, COCCCN, CC1=CCCC(C)(C)C12CCC(C)O2 (configuration not stated), CC(=O)c1nccs1, COc1ccccc1OCC(O)CO (configuration not stated), OCCN(CCO)c1cccc(Cl)c1, O=C(O)c1nc(Cl)c(Cl)c(Cl)c1Cl, CC=CC(=O)O

AC50, active:
CCCc1c(OCCCCc2nn[nH]n2)ccc(C(C)=O)c1O 135 µM, c1cc(N(CC2CO2)CC2CO2)ccc1Cc1ccc(N(CC2CO2)CC2CO2)cc1 (configuration not stated) 26.6 µM, Cc1cc(O)cc(C)c1Cl 37.3 µM

tested on: not listed separately; assay: ATG_DR4_LXR_CIS: Attagene CIS-FACTORIAL HepG2 Assay for human Liver X Receptor (LXR), DR4 submotif (AID 2282929); conditions: HepG2 Attagene DR4 cis-reporter, mRNA transcription; actives raise or lower the signal
Outline: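 HepG2 cells were transiently transfected with multiple cis-regulated reporter units and dosed for 24 hours. The DR4 reporter mRNA was quantified by RT-PCR, 6-FAM labelling and capillary electrophoresis. Bidirectional fits used DMSO as baseline.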

outcome, inactive:
CC1(C)S[C@@H]2[C@H](NC(=O)[C@H](N)c3ccccc3)C(=O)N2[C@H]1C(=O)O, CCC(C)(CCC(C)C)C(=O)O (configuration not stated), Cc1cc(C)c(S(=O)(=O)O)cc1N=Nc1cc(S(=O)(=O)O)c2ccccc2c1O, CCCc1c(OCCCCc2nn[nH]n2)ccc(C(C)=O)c1O, Clc1ccccn1, CCCCCCOC(=O)CCCCCCCC(=O)OCCCCCC, CC1=NN(c2cc(Cl)c(S(=O)(=O)O)cc2Cl)C(=O)C1N=Nc1ccc(S(=O)(=O)O)cc1 (configuration not stated), O=C(O)Cc1c[nH]c2ccccc12, CCCCCCCCCCC1CO1 (configuration not stated), NCc1ccccc1, O=[N+]([O-])c1ccc2nc[nH]c2c1, CCCCn1cc[n+](C)c1, CC(C)CC(=O)O, C[Si](C)(C)O[Si](C)(C)O[Si](C)(C)C, CC(C)n1c(/C=C/[C@@H](O)C[C@@H](O)CC(=O)O)c(-c2ccc(F)cc2)c2ccccc21, CC1=C(CC=O)C(C)(C)CCC1, CC(O)(P(=O)(O)O)P(=O)(O)O, Cc1cccnc1, Cc1ccccc1S(N)(=O)=O, C=C(C)C(=O)OCC1CCCO1 (configuration not stated), OCCOCCOCCOCCOCCO, C1=CCC=C1, CC(C)CC(=O)CC(C)CC(C)C (configuration not stated), CCCOCCC, CN(C)CCC(c1ccc(Cl)cc1)c1ccccn1 (configuration not stated), CN(C)CCCN1c2ccccc2CCc2ccc(Cl)cc21, CC/C=C\CC1=C(C)CCC1=O, COC(OC)C(C)c1ccccc1 (configuration not stated), F[B-](F)(F)F, COCCCN, CC1=CCCC(C)(C)C12CCC(C)O2 (configuration not stated), CC(=O)c1nccs1, COc1ccccc1OCC(O)CO (configuration not stated), OCCN(CCO)c1cccc(Cl)c1, O=C(O)c1nc(Cl)c(Cl)c(Cl)c1Cl, CC=CC(=O)O

AC50, active:
c1cc(N(CC2CO2)CC2CO2)ccc1Cc1ccc(N(CC2CO2)CC2CO2)cc1 (configuration not stated) 27.3 µM, Cc1cc(O)cc(C)c1Cl 65.4 µM, C[C@H]1C[C@H]2[C@@H]3CCC4=CC(=O)C=C[C@]4(C)[C@@]3(F)[C@@H](O)C[C@]2(C)[C@@]1(O)C(=O)CO 166 µM

From PubChem BioAssay (EPA / NIEHS)
